Experimental findings from PubChem BioAssay (EPA / NIEHS) are described below.

Records with an inconclusive call do not appear. Activity calls are given as the source filed them. Rule for the calls, unless noted: active = hit-call score of the fitted dose curve at least 0.9, where 1 is the maximum; inconclusive = response in the unintended direction; inactive = score below 0.9.

The nature of experiment [1]: ATG_TAL_CIS: Attagene CIS-FACTORIAL HepG2 Assay for human TAL Basal Promoter (AID 2282966; active = hit-call score of the fitted dose curve at least 0.9, where 1 is the maximum; inactive = score below 0.9;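 note: background control endpoint measuring basal TAL promoter reporter mRNA not a specific factor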). As to conditions: HepG2 Attagene cis-factorial TAL promoter reporter; actives raise or lower the signal. The procedure, abridged:
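Background-control endpoint: basal TAL promoter reporter transcripts in transiently transfected HepG2, measured 24 h after dosing. Read-out by RT-PCR with fluorescent primer extension and capillary electrophoresis; gain or loss of signal fitted relative to DMSO.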

Experiment [2] can be described thus: ATG_TGFb_CIS: Attagene CIS-FACTORIAL HepG2 Assay for human Transforming Growth Factor (TGF) (AID 2282967; active = hit-call score of the fitted dose curve at least 0.9, where 1 is the maximum; inactive = score below 0.9). Conditions: HepG2 Attagene CIS TGFb reporter, mRNA transcription; actives raise or lower the signal. The procedure, abridged: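 Multiplexed cis-reporter HepG2 system, 24 h treatment; mRNA induction read by fluorescence after RT-PCR and CE; DMSO negative control, bidirectional curve fitting.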

The nature of experiment [3]: ATG_VDRE_CIS: Attagene CIS-FACTORIAL HepG2 Assay for human Vitamin D Receptor Element (VDRE) (AID 2282968; active = hit-call score of the fitted dose curve at least 0.9, where 1 is the maximum; inactive = score below 0.9). As to conditions: HepG2 VDRE cis-reporter transcription, actives raise or lower the signal. The procedure, abridged: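 Compounds were applied for 24 h to HepG2 cells transfected with promoter-regulated reporter units. Total RNA was reverse-transcribed, and reporter amplicons were fluorescently labelled and sized by capillary electrophoresis.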

The target in experiment [4] is Steroid hormone receptor ERR1 (Homo sapiens) (UniProt P11474). The experiment in a line: ATG_ERRa_TRANS: Attagene TRANS-FACTORIAL HepG2 Assay for human Estrogen-Related Receptor alpha (ERRa) (AID 2282971). As to conditions: HepG2 Attagene TRANS reporter, ERRa transactivation. The procedure, abridged:
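Reporter transcripts from ERRa-Gal4 chimera activity measured in transiently transfected human HepG2 cells 24 hours after dosing, using RT-PCR with 6-FAM primer extension, HpaI digestion and capillary electrophoresis; DMSO is baseline.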

For experiment [5], the target named is X-box-binding protein 1 (Homo sapiens) (UniProt P17861). The experiment in a line: ATG_Xbp1_CIS: Attagene CIS-FACTORIAL HepG2 Assay for human X-box Binding Protein 1 (XBP1) (AID 2282972; active = hit-call score of the fitted dose curve at least 0.9, where 1 is the maximum; inactive = score below 0.9). As to conditions: HepG2 XBP1 cis-element reporter, Attagene multiplex; actives raise or lower the signal. The procedure, abridged: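 Multiplexed cis-reporter readout in transfected HepG2 liver cells. Exposure lasted 24 hours. Activity in either direction was fitted against DMSO as negative control and baseline.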

Experiment [6] is described as follows: ATG_GAL4_TRANS: Attagene TRANS-FACTORIAL HepG2 Assay for GAL4 (Internal Marker) (AID 2282976). Conditions: HepG2 Attagene TRANS GAL4 internal marker reporter. The procedure, abridged: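 In transfected human HepG2 liver cells dosed 24 h, GAL4 reporter mRNA serves as a baseline marker. Detection by RT-PCR with fluorescent capillary electrophoresis, activity fitted upward relative to DMSO.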

Experiment [7] deals with Hepatocyte nuclear factor 4-alpha (Homo sapiens) (UniProt P41235). The experiment can be described thus: ATG_HNF4a_TRANS: Attagene TRANS-FACTORIAL HepG2 Assay for human Hepatocyte Nuclear Factor 4 alpha (HNF4a) (AID 2282982). As to conditions: HepG2 HNF4a transactivation reporter, mRNA readout. A digest of the protocol: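 Endpoint reflects transcriptional activation of a GAL4-UAS reporter by an HNF4a-GAL4 chimera in transfected HepG2 cells, 24 h post-dosing. Fluorescence from RT-PCR products separated by capillary electrophoresis; DMSO baseline.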

A short description of experiment [8]: ATG_M_06_TRANS: Attagene TRANS-FACTORIAL HepG2 Assay for M06 Transcription Factor (Internal Marker) (AID 2282983). Conditions: HepG2 Attagene TRANS M06 internal marker reporter. A digest of the protocol:
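Background-control reporter readout: after 24 h chemical exposure of transiently transfected HepG2 (GAL4-UAS reporter units), mRNA quantified by RT-PCR with fluorescent labeling and capillary electrophoresis. Gain-of-signal fitting against DMSO baseline.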

In experiment [9] the target is Nuclear receptor subfamily 4 group A member 2 (Homo sapiens) (UniProt P43354). The experiment can be described thus: ATG_NURR1_TRANS: Attagene TRANS-FACTORIAL HepG2 Assay for human Nuclear Receptor Related Protein 1 (NURR1) (AID 2282985). As to conditions: HepG2 Attagene TRANS reporter, mRNA readout. A digest of the protocol: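 Endpoint: reporter mRNA increase relative to DMSO. HepG2 cells transfected with reporter units, treated 24 h; RNA processed by RT-PCR, labelling, HpaI digestion and capillary electrophoresis.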

Experiment [10] addresses Transcriptional activator Myb (Homo sapiens) (UniProt P10242). The experiment can be described thus: ATG_Myb_CIS: Attagene CIS-FACTORIAL HepG2 Assay for human Myeloblastosis (Myb) Proto-Oncogene Transcription Factor (AID 2282986; active = hit-call score of the fitted dose curve at least 0.9, where 1 is the maximum; inactive = score below 0.9). Conditions: HepG2 Attagene CIS-FACTORIAL Myb reporter transcription; actives raise or lower the signal. A digest of the protocol:
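Using HepG2 liver cells bearing transiently transfected cis-promoter reporter constructs, the assay measures induction or loss of reporter mRNA after 24 hours of dosing. Detection used fluorescently labeled RT-PCR products separated by capillary electrophoresis.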

In experiment [11] the target is Nuclear respiratory factor 1 (Homo sapiens) (UniProt Q16656). The experiment in a line: ATG_NRF1_CIS: Attagene CIS-FACTORIAL HepG2 Assay for human Nuclear Respiratory Factor 1 (NRF1) Orphan Gene (AID 2282987; active = hit-call score of the fitted dose curve at least 0.9, where 1 is the maximum; inactive = score below 0.9). Conditions: HepG2 NRF1 cis-element reporter, Attagene multiplex; actives raise or lower the signal. A digest of the protocol:
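Reporter mRNA induction or loss in HepG2 cells after 24 h dosing; cis-regulated reporter constructs report endogenous transcription-factor activity. Quantified by RT-PCR/capillary electrophoresis fluorescence, DMSO-referenced.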

Experiment [12] deals with Estrogen receptor (Homo sapiens) (UniProt P03372). The experiment can be described thus: ATG_ERa_TRANS: Attagene TRANS-FACTORIAL HepG2 Assay for human Estrogen Receptor alpha (ERa) (AID 2282970). Conditions: HepG2 Attagene TRANS ERa GAL4 reporter, mRNA. A digest of the protocol: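 Reporter transcripts were measured 24 h after dosing by RT-PCR with fluorescent primer extension and capillary electrophoresis. The system is transiently transfected HepG2 expressing exogenous NR-Gal4 chimeras driving GAL4-UAS reporters; DMSO is the baseline.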

A short description of experiment [13]: ATG_M_19_TRANS: Attagene TRANS-FACTORIAL HepG2 Assay for M19 Transcription Factor (Internal Marker) (AID 2282974). Conditions: HepG2 Attagene TRANS-FACTORIAL M19 internal marker reporter. A digest of the protocol: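 Multiplexed TRANS format: HepG2 liver cells bearing transient GAL4-UAS reporter units, chemical treatment 24 h, reporter transcripts quantified by RT-PCR plus capillary electrophoresis. DMSO defines baseline.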

In experiment [14] the target is Estrogen-related receptor gamma (Homo sapiens) (UniProt P62508). The experiment in a line: ATG_ERRg_TRANS: Attagene TRANS-FACTORIAL HepG2 Assay for human Estrogen-Related Receptor gamma (ERRg) (AID 2282977).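 Note: hits increase reporter signal over DMSO so potencies reflect activators.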 As to conditions: HepG2 Attagene TRANS reporter, ERRg transactivation. The procedure, abridged:
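Exogenous NR-Gal4 chimera activity measured as reporter transcript induction after 24 h in transiently transfected HepG2 cells. RNA reverse-transcribed, PCR-amplified, 6-FAM-labelled and resolved by capillary electrophoresis; increase over DMSO baseline.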

Experiment [15] has as its target Glucocorticoid receptor (Homo sapiens) (UniProt P04150). The experiment can be described thus: ATG_GR_TRANS: Attagene TRANS-FACTORIAL HepG2 Assay for human Glucocorticoid Receptor (GR) (AID 2282978).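 Note: activators score as hits since higher reporter transcript over DMSO is fitted.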 Conditions: HepG2 Attagene TRANS GR reporter, mRNA transcription. The procedure, abridged:
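Transiently transfected HepG2 cells express chimeric NR-GAL4 proteins acting on GAL4-UAS reporter units. Compounds are applied for 24 h. mRNA induction over DMSO is measured by capillary electrophoresis.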

Experiment [16] has as its target Oxysterols receptor LXR-beta (Homo sapiens) (UniProt P55055). The experiment can be described thus: ATG_LXRb_TRANS: Attagene TRANS-FACTORIAL HepG2 Assay for human Liver X Receptor beta (LXRb) (AID 2282981). Conditions: HepG2 Attagene TRANS GAL4-LXRb reporter, mRNA. The procedure, abridged:
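Multiplexed reporter assay, HepG2, 24 h dosing. Fluorescence of labelled RT-PCR products after capillary electrophoresis gives transcript level; positive fitting direction relative to DMSO.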

Experiment [17] can be described thus: ATG_M_32_TRANS: Attagene TRANS-FACTORIAL HepG2 Assay for M32 Transcription Factor (Internal Marker) (AID 2282984). As to conditions: HepG2 Attagene TRANS M32 internal marker reporter. The procedure, abridged:
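Internal-marker readout from a multiplexed transcription reporter panel. HepG2 cells were transfected with GAL4-UAS reporter units, treated 24 hours, and reporter transcript levels determined by fluorescence after RT-PCR and capillary separation.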

The target of experiment [18] is Nuclear receptor subfamily 1 group I member 3 (Homo sapiens) (UniProt Q14994). The experiment can be described thus: ATG_CAR_TRANS: Attagene TRANS-FACTORIAL HepG2 Assay for human Constitutive Androstane Receptor (CAR) (AID 2282969).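 Note: activators raise reporter mRNA above DMSO so AC50 marks induction.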 As to conditions: HepG2 Attagene TRANS-FACTORIAL CAR reporter. The procedure, abridged:
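Transiently transfected HepG2, multiplex TRANS reporters (CAR-Gal4 chimera driving GAL4-UAS reporter). 24 h dosing. Readout: reporter transcript by RT-PCR + capillary electrophoresis, fluorescence intensity; positive direction vs DMSO.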

The target of experiment [19] is Bile acid receptor (Homo sapiens) (UniProt Q96RI1). The experiment can be described thus: ATG_FXR_TRANS: Attagene TRANS-FACTORIAL HepG2 Assay for Farnesoid X Receptor (FXR) (AID 2282979).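 Note: hits raise reporter mRNA above DMSO so AC50 marks FXR activation.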 Conditions: HepG2 Attagene TRANS FXR-GAL4 reporter transcription. The procedure, abridged:
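Reporter transcripts from transfected HepG2 cells were measured 24 h after dosing, using RT-PCR with capillary electrophoresis of 6-FAM-labelled fragments. The read-out reflects activity of exogenous FXR-Gal4 chimera on GAL4-UAS units, with induction relative to DMSO.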

Sequence of Nuclear respiratory factor 1 (Homo sapiens) (Q16656 whole entry, looked up): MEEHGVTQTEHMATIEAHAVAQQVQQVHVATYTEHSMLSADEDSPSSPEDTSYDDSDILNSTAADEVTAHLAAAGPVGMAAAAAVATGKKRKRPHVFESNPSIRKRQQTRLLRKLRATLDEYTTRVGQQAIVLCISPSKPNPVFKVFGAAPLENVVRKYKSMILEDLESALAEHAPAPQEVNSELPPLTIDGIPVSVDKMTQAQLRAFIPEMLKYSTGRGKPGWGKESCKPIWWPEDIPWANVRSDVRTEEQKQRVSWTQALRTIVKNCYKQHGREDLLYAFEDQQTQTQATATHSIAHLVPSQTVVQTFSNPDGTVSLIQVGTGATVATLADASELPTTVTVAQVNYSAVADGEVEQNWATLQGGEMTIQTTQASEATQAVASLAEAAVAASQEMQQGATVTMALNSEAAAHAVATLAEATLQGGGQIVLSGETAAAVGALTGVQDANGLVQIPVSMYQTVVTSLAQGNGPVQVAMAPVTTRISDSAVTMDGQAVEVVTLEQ
Sequence of Nuclear receptor subfamily 4 group A member 2 (Homo sapiens) (P43354 whole entry, looked up): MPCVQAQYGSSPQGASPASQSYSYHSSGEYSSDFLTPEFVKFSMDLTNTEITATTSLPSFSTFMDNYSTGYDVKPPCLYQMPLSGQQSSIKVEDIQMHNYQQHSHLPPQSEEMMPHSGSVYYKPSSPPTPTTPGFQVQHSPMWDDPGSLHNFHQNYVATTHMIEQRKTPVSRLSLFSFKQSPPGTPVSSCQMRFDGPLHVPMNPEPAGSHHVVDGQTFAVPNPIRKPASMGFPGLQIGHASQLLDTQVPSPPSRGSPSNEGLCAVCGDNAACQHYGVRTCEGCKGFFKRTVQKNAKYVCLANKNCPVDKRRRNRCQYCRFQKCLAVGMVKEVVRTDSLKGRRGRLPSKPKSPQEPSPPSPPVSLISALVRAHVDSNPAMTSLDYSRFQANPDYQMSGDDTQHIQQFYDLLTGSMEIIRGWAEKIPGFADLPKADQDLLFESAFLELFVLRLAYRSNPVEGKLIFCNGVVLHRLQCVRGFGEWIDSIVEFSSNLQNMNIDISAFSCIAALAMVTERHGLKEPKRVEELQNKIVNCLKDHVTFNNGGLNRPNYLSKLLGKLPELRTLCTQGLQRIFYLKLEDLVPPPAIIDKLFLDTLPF
Sequence of Estrogen-related receptor gamma (Homo sapiens) (P62508 whole entry, looked up, the tested form may be a part): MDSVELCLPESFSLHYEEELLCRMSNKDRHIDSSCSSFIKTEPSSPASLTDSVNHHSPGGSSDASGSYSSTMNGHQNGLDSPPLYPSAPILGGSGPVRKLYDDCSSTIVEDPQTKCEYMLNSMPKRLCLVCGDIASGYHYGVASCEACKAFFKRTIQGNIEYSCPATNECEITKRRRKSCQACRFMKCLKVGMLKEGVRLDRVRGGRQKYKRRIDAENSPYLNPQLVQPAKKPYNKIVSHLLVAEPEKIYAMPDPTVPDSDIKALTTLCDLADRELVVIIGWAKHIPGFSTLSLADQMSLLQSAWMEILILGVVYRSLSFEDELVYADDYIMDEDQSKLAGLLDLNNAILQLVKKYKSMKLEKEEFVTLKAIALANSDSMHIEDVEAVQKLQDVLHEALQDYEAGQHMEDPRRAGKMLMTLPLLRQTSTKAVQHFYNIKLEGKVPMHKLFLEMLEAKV
Sequence of Bile acid receptor (Homo sapiens) (Q96RI1 whole entry, looked up, the tested form may be a part): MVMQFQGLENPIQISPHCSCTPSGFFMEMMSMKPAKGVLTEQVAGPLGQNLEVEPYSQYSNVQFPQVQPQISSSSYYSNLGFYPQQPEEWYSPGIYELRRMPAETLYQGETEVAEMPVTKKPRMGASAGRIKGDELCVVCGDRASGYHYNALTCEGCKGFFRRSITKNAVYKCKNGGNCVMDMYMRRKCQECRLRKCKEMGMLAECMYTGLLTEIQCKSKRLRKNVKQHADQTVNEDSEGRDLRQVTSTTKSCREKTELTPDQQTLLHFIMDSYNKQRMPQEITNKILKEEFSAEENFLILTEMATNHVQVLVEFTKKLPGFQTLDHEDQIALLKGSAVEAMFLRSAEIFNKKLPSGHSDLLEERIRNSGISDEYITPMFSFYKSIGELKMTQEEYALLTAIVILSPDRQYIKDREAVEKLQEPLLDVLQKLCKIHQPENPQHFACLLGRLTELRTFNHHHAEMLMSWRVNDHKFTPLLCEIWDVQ
Sequence of X-box-binding protein 1 (Homo sapiens) (P17861 whole entry, looked up): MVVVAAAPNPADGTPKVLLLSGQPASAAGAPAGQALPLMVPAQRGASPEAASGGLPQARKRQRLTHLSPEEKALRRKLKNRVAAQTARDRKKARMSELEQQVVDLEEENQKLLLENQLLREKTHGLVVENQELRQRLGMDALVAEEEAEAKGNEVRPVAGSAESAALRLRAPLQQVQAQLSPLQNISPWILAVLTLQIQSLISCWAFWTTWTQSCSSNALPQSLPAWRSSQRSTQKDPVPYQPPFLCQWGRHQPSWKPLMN
Sequence of Steroid hormone receptor ERR1 (Homo sapiens) (P11474 whole entry, looked up, the tested form may be a part): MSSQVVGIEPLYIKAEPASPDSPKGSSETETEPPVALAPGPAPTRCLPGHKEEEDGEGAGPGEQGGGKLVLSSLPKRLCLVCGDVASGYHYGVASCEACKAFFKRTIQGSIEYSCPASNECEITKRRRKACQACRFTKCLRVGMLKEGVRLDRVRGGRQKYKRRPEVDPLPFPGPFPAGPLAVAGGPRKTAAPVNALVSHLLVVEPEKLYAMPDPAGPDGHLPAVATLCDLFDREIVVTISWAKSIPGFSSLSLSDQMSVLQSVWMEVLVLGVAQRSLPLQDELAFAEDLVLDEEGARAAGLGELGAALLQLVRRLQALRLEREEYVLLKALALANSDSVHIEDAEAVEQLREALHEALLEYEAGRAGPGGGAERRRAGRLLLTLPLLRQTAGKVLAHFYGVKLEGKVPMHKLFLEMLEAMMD
Sequence of Estrogen receptor (Homo sapiens) (P03372 whole entry, looked up, the tested form may be a part): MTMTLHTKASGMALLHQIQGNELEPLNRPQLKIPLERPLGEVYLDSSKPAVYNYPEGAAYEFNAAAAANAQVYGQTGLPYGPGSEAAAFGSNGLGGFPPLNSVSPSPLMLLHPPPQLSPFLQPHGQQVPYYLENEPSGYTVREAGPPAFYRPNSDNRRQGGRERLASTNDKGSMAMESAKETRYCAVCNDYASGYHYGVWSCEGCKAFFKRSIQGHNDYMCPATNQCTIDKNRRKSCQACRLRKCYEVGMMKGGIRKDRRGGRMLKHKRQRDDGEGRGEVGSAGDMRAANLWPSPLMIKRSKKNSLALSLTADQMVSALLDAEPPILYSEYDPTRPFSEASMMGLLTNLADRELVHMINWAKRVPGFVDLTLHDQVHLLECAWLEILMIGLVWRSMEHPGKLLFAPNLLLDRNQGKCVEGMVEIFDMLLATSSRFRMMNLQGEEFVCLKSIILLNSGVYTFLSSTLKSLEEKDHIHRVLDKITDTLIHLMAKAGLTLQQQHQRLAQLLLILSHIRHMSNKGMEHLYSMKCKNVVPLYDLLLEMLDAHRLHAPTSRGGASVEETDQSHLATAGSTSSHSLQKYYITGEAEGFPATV
Sequence of Glucocorticoid receptor (Homo sapiens) (P04150 whole entry, looked up, the tested form may be a part): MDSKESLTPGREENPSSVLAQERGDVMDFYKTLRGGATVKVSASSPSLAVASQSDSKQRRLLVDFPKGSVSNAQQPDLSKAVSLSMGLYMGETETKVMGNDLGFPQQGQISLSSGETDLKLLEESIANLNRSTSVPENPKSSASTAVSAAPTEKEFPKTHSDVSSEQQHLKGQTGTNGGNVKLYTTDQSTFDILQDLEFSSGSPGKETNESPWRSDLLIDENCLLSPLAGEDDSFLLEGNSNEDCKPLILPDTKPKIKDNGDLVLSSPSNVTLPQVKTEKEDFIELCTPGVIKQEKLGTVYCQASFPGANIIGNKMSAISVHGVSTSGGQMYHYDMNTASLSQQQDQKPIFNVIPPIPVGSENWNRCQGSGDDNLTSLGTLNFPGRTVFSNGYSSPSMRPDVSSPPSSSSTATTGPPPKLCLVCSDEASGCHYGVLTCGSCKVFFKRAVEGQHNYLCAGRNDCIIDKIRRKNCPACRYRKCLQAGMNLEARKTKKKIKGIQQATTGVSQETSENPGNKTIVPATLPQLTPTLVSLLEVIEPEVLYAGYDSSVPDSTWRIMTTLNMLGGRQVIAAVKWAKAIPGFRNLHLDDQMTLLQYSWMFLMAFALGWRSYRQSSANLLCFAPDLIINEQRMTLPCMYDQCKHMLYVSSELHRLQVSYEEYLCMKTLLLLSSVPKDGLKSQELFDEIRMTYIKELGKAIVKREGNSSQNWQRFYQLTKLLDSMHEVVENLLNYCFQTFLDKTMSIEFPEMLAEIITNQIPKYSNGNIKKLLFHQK
Sequence of Hepatocyte nuclear factor 4-alpha (Homo sapiens) (P41235 whole entry, looked up, the tested form may be a part): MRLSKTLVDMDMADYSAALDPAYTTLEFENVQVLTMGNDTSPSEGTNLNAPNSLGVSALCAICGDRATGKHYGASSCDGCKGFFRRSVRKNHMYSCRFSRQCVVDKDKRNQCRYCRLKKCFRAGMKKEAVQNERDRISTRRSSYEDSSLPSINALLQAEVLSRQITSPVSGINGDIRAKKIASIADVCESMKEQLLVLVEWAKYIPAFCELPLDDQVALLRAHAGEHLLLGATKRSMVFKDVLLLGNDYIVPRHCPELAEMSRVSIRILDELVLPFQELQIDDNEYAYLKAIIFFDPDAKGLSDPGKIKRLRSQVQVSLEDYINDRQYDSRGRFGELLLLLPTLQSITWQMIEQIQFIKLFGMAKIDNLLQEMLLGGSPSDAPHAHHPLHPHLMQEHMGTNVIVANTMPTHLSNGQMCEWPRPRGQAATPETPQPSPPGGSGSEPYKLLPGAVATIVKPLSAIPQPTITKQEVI
Sequence of Nuclear receptor subfamily 1 group I member 3 (Homo sapiens) (Q14994 whole entry, looked up, the tested form may be a part): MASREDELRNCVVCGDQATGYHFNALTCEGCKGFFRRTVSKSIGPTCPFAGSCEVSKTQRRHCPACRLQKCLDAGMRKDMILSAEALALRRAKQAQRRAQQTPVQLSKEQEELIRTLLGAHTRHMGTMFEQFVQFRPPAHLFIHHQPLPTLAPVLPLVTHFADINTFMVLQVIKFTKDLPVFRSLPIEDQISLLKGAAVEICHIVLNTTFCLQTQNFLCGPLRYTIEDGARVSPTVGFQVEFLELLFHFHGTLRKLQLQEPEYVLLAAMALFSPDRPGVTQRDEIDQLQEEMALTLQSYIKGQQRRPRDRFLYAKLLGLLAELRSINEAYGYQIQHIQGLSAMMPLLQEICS

`CCCCCCOC(=O)CC(CC(=O)OCCCCCC)(OC(=O)CCC)C(=O)OCCCCCC`: the compound was called inactive in experiment [1], in [2], in [3], in experiment [4], in experiment [5] and in [6]. For the same compound, the outcome in experiment [7], in experiment [8], in experiment [9], in experiment [10] and in experiment [11] was inactive.

For the compound `NNC(=O)c1ccncc1`, the compound was classed as inactive in experiment [1], in [2], in [3], in [12], in [4] and in experiment [5]. Further, the call in experiment [13], in experiment [6], in experiment [14], in experiment [15], in experiment [16] and in experiment [8] was inactive. Besides, the outcome in experiment [17] and in experiment [10] was inactive.

Regarding `c1ccc2cc3ccccc3cc2c1`, the compound was classed as inactive in experiment [1], in experiment [2], in experiment [3], in experiment [12], in experiment [4] and in experiment [5]. The compound was classed as inactive in experiment [13], in experiment [14], in [15], in [17], in [10] and in experiment [11].

In the case of `CCCCCCCC1CCC(=O)O1` (stereo not given), the compound was classed as inactive in experiment [1], in [2], in experiment [18], in experiment [12], in experiment [5] and in experiment [13]. In addition, the compound was classed as inactive in experiment [15], in [19], in experiment [17] and in experiment [10].

Regarding `O=c1[nH]cnc2c1ncn2[C@H]1CC[C@@H](CO)O1`, the compound was called inactive in experiment [1], in experiment [2], in [18], in experiment [5], in experiment [13] and in experiment [14]. For the same compound, the call in experiment [15], in experiment [16], in experiment [8], in experiment [9], in [10] and in experiment [11] was inactive.

Consider `O=C(O)c1cccc(C(=O)O)c1`, for which the compound was called inactive in [1], in experiment [2], in [5], in experiment [13], in experiment [6] and in [15]. The compound was called inactive in experiment [19], in experiment [16], in experiment [7], in [17] and in experiment [10].

As to `c1ccc(C(O[C@@H]2CCCN(CCc3ccc4c(c3)OCO4)C2)c2ccccc2)cc1`, the compound was called inactive in experiment [1], in [2], in [15], in experiment [7], in experiment [8] and in experiment [17]. Besides, the call in experiment [9] and in experiment [10] was inactive. Besides, the concentration at half-maximal activity (AC50) (commonly the concentration at which the activity in the assay is half-maximal) was 1.76 µM (active) in [12] and 20.9 µM (active) in experiment [5].

In the case of `O=C(O)c1ccc2c(c1)nc(C(=O)NC1CCN(C3CC3)CC1)n2Cc1cc(-c2ccc(Cl)s2)on1`, the result in experiment [1], in [2], in experiment [12], in [5], in experiment [6] and in experiment [19] was inactive. Moreover, the compound was classed as inactive in experiment [7], in experiment [8], in experiment [9] and in [10].

For the compound `CCCc1ccccc1`, the compound was called inactive in experiment [1], in experiment [2], in [3], in experiment [5], in experiment [6] and in experiment [15]. Besides, the outcome in experiment [7], in experiment [8], in experiment [9], in experiment [10] and in experiment [11] was inactive.

Take `NC(N)=O`: the compound was classed as inactive in [1], in experiment [2], in experiment [5], in experiment [13], in experiment [6] and in [16]. For the same compound, the result in [7], in [17], in [9] and in experiment [10] was inactive.

Turning to `NC(=O)N1c2ccccc2C=Cc2ccccc21`, the compound was classed as inactive in experiment [1], in [2], in experiment [12], in [5], in experiment [6] and in [16]. The result in experiment [8], in experiment [17] and in [10] was inactive.
